Calls of active or inactive are those of the source. Unless noted, how the calls were made is not given here.
What was measured:
[1] = anti-His antibody binders, primary screen, artefact control for SMM control protein annotation, biochemical, small-molecule microarray, 635 nm fluorescence (AID 1128); settings: anti-His Alexa647 antibody binding, higher = more signal;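 further: score merges feature fluorescence with signal-to-noise for each printed compound spot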
[2] = system: Human papillomavirus type 1a E7 protein (residues 1-88); assay: HPV1a E7 small-molecule binders, primary screen, biochemical, small-molecule microarray, residues 1-88, 635 nm (AID 1129); settings: small-molecule microarray binding, fluorescence 635 nm; higher = more signal
[3] = target: Focal adhesion kinase 1 (Homo sapiens) (UniProt Q05397); assay: small-molecule microarray binders of FAK, primary screen, biochemical, 635/667 nm fluorescence, BSA, DTT (AID 1130); settings: PTK2 binding, 635 nm fluorescence, higher = more signal;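 further: composite of spot emission at 667 nm and signal to noise over triplicate slides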
Focal adhesion kinase 1 (Homo sapiens), sequence (Q05397 whole entry, looked up): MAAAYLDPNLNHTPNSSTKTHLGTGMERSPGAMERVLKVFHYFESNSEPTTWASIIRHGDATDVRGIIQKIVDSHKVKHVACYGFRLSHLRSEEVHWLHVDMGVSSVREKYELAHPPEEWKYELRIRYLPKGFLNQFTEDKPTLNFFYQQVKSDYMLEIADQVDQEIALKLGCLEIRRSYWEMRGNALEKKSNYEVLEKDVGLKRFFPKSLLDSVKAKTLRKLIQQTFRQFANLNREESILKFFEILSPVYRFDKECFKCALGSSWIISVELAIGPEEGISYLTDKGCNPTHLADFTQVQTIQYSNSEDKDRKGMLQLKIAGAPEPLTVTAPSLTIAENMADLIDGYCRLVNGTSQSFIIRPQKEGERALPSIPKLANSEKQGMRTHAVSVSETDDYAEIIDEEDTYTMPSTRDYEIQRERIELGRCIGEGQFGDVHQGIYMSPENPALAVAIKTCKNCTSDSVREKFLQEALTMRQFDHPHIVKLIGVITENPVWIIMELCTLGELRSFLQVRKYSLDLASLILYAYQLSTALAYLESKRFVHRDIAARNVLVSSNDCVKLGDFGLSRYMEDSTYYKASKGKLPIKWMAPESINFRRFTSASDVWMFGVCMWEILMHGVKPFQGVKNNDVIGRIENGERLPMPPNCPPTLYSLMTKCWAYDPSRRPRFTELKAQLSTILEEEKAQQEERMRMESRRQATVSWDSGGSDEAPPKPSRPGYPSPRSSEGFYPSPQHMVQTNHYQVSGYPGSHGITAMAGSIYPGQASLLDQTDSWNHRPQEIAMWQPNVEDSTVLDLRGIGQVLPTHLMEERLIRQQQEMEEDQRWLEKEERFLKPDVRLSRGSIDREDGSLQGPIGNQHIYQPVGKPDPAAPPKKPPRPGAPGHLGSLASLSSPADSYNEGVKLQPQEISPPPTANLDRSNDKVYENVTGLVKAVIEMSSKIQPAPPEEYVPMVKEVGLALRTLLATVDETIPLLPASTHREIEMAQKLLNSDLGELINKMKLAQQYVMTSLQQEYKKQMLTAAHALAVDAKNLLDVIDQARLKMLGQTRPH

[4] = system: Fibrinogen (Alexa647-labelled); assay: fibrinogen binders on compound microarrays, profiling panel, artefact control for SMM control-protein annotation, biochemical, small-molecule microarray, 635/667 nm fluorescence (AID 1131); settings: fibrinogen-A647 binding fluorescence, higher = more signal;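 further: z-score merges 667 nm fluorescence with per-spot signal-to-noise over triplicate slides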
[5] = target: Follistatin (Homo sapiens) (UniProt P19883); assay: follistatin binders on small-molecule microarrays, primary screen, biochemical, small-molecule microarray, 635/667 nm fluorescence (AID 1132); settings: FST binding, 635 nm fluorescence, higher = more signal
Follistatin (Homo sapiens), sequence (P19883 whole entry, looked up): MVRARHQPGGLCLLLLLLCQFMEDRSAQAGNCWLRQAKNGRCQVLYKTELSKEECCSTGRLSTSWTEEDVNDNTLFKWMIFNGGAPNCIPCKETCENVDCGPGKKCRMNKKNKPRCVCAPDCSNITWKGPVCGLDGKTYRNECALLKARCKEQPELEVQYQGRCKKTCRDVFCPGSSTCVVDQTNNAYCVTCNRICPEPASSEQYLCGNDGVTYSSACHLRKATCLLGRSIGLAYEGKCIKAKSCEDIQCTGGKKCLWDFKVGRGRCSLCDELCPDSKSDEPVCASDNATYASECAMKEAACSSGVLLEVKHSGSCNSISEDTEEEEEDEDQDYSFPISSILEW

[6] = target: Fibroblast growth factor 2 (Homo sapiens) (UniProt P09038); assay: FGF2 binders on small-molecule microarrays, primary screen, biochemical, small-molecule microarray, 635/667 nm fluorescence (AID 1133); settings: small-molecule microarray binding, FGF2, fluorescence 635/667; higher = more signal
Fibroblast growth factor 2 (Homo sapiens), sequence (P09038 whole entry, looked up): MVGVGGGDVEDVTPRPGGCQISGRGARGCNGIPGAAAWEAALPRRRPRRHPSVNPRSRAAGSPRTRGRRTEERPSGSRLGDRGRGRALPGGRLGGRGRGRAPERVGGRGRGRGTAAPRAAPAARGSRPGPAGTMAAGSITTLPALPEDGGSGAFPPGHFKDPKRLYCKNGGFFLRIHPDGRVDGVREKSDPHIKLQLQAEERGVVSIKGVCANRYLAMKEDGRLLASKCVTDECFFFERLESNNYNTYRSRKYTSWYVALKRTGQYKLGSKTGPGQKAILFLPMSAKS

[7] = mitochondrial membrane potential change in A549 cells, profiling panel, cell-based, JC-1 fluorescence, basal, 24 h, 100 nL (AID 1138); settings: higher = more signal;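 further: A549 lung adenocarcinoma cells under basal conditions with no added stimulus; test concentration not given here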
Lefty1 = Lefty1 binders on small-molecule microarrays, primary screen, biochemical, small-molecule microarray, 635/667 nm fluorescence (AID 1139); settings: small-molecule microarray binding, fluorescence 635/667; higher = more signal
[8] = system: wheat germ agglutinin (Triticum aestivum), Alexa647-labelled; assay: wheat germ agglutinin binders on compound microarrays, profiling panel, artefact control for SMM control-protein annotation, biochemical, small-molecule microarray, 635/667 nm fluorescence (AID 1140); settings: WGA-A647 binding, 635 nm fluorescence, higher = more signal;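 further: score merges 667 nm feature emission with signal to noise over triplicate slides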
[9] = target: Luciferin 4-monooxygenase (Photinus pyralis) (UniProt P08659); assay: firefly luciferase enzyme inhibitors, primary screen, biochemical, luminescence, purified enzyme, 2006 set (AID 1141); settings: SteadyGlo luminescence, 30 min, higher = more signal, called active from +8 up or from −8 down;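 further: cell-free assay with purified firefly luciferase at 100 ng per well in PBS; test concentration not given here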
Luciferin 4-monooxygenase (Photinus pyralis), sequence (P08659 whole entry, looked up): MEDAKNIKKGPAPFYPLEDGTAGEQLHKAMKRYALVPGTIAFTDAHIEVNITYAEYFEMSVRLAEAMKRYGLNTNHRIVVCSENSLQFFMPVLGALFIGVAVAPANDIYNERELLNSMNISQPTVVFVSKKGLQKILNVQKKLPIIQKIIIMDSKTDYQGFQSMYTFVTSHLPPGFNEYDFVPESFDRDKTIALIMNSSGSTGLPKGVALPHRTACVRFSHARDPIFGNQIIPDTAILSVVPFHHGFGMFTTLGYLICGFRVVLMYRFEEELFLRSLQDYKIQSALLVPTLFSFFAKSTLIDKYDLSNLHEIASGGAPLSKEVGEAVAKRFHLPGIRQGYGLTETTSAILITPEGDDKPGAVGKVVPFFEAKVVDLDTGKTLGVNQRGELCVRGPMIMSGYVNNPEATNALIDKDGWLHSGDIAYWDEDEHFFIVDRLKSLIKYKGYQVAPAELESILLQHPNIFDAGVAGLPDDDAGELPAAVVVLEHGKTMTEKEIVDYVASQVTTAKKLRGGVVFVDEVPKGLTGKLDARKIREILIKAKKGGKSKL

[10] = system: Wnt5a (protein binding on small-molecule microarray); assay: Wnt5a binders on small-molecule microarray, primary screen, biophysical, 635/667 nm fluorescence (AID 1142); settings: 635 nm fluorescence, higher = more signal;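 further: fluorescence read at 667 nm with signal to noise per printed feature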
[11] = cell viability in Huh7 cells, primary screen, cytotoxicity control for HCV replication inhibitor project, CellTiter-Glo luminescence, basal, 48 h (AID 1143); settings: Huh7 HCV replicon, higher = more signal, called active from +8 up or from −8 down;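 further: Huh7 hepatoma cells carrying a hepatitis C replication reporter with no stimulus; test concentration not given here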
[12] = P. aeruginosa biofilm formation inhibitors, primary screen, PAO1 strain, BacTiter-Glo luminescence, LB-PBS (AID 1144); settings: 12 h, higher = more signal
[13] = CREB reporter modulators without forskolin, primary screen, cell-based, PC12, CRE-LacZ reporter, unstimulated (AID 1145); settings: no forskolin, luminescence, 4.5 h, higher = more signal, called active from +8 up or from −8 down
[14] = CREB reporter modulators under forskolin, primary screen, cell-based, PC12, CRE-LacZ reporter, forskolin-stimulated (AID 1146); settings: luminescence, 4.5 h, higher = more signal, called active from +8 up or from −8 down;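 further: PC12 cells with 6xCRE LacZ reporter stimulated by forskolin 10 µM; beta-galactosidase reporter signal reflecting CREB driven transcription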
[15] = target: Streptavidin (Streptomyces avidinii) (UniProt P22629); assay: streptavidin binders on small-molecule microarray, primary screen, artefact control for SMM compound annotation, biophysical, 635/667 nm fluorescence (AID 1147); settings: streptavidin binding, higher = more signal;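 further: signal reflects streptavidin binding to arrayed compounds as a control protein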
Streptavidin (Streptomyces avidinii), sequence (P22629 whole entry, looked up): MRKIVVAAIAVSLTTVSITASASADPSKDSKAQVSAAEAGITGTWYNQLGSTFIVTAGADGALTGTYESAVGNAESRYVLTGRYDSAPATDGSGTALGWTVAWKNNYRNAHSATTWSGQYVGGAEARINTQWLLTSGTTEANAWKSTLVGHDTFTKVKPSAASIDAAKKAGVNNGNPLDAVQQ

[16] = small-molecule binders of probe aInhba, primary screen, biochemical, small-molecule microarray, 635/667 nm fluorescence (AID 1148); settings: higher = more signal;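 further: score merges 667nm spot fluorescence with signal-to-noise for antibody binding to printed compounds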
Torsin-1A (Homo sapiens) [17] = target: Torsin-1A (Homo sapiens) (UniProt O14656); assay: torsin A binders from cell lysate, primary screen, small-molecule microarray, wild-type, 635/667 nm (AID 1149); settings: COS7 hTOR1A-WT lysate, 635 nm fluorescence, higher = more signal
Torsin-1A (Homo sapiens), sequence (O14656 whole entry, looked up): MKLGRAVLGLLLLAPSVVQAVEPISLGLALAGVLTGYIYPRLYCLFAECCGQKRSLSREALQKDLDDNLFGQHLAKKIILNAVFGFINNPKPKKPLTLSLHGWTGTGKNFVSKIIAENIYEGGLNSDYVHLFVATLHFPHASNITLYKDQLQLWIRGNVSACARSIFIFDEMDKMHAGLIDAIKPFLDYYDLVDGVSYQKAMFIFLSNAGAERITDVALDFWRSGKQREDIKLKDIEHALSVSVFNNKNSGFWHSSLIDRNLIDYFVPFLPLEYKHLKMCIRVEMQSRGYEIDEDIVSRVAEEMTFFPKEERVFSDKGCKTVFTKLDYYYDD

Torsin-1A (Homo sapiens) [18] = target: Torsin-1A (Homo sapiens) (UniProt O14656); assay: small-molecule binders of mutant TOR1A in lysate, primary screen, cell lysate, small-molecule microarray, COS7 lysate, 635/667 nm fluorescence (AID 1150); settings: COS7 hTOR1A mutant lysate, 635 nm fluorescence, higher = more signal;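 further: score pools 667 nm emission and signal to noise measuring lysate protein binding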
[19] = system: Sonic hedgehog protein (Shh); assay: small-molecule binders of Shh protein, primary screen, biochemical, small-molecule microarray, 635/667 nm fluorescence (AID 1151); settings: small-molecule microarray binding, 635 nm fluorescence; higher = more signal;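 further: Shh protein binding to compounds spotted on small-molecule microarray slides; score combines spot fluorescence intensity with signal-to-noise across triplicate slides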

| SMILES | composite z-score [1] | composite z-score [2] | composite z-score [3] | composite z-score [4] | composite z-score [5] | composite z-score [6] | z-score [7] | composite z-score (Lefty1) | composite z-score [8] | z-score [9] | composite z-score [10] | z-score [11] | z-score [12] | z-score [13] | z-score [14] | composite z-score [15] | composite z-score [16] | composite z-score (Torsin-1A (Homo sapiens) [17]) | composite z-score (Torsin-1A (Homo sapiens) [18]) | composite z-score [19] |
| --- | --- | --- | --- | --- | --- | --- | --- | --- | --- | --- | --- | --- | --- | --- | --- | --- | --- | --- | --- | --- |
| C=C(CCCC)/C(=C/C[C@H](OC(C)=O)c1cccc(OCCO)c1)c1cc(C(=O)OC)ccc1OC | -0.799 | -0.426 | -0.325 | 0.33 | 0.0088 | 0.261 | 3.6 | 0.283 | 0.635 | -1.64 (inactive) | -0.229 | -0.845 (inactive) | 0.0689 (inactive) | 12.1 (active) | -0.834 (inactive) | -0.77 | -0.0059 | -0.552 | -0.426 | 0.454 |
| NCCCC[C@@H]1NC(=O)[C@H]2C[C@@H](C(=O)NCc3ccc(F)cc3)[C@@H](c3cccc(OCCO)c3)N2C1=O | 2.48 | 1.23 | 0.0858 | 0.763 | 1.32 | 1.62 | -1.7 | 1.56 | 0.231 | -0.434 (inactive) | 0.334 | -0.262 (inactive) | -0.862 (inactive) | 0.0084 (inactive) | -0.583 (inactive) | -0.0648 | 0.122 | 0.608 | 1.48 | 2.07 |
| C=CC[C@@]1(C(=O)N(C)C)N=C(c2ccc(OCCCO)cc2)O[C@@H]1c1ccccc1 | 2.63 | 1.24 | 0.356 | 0.3 | 0.0236 | 0.298 | -0.324 | -0.68 | 1.02 | 0.213 (inactive) | 0.919 | -1.45 (inactive) | 0.442 (inactive) | 0.652 (inactive) | 0.535 (inactive) | -0.232 | 0.496 | 0.986 | 0.571 | -0.0763 |
| CCOC(=O)C[C@H]1[C@H](OC(=O)c2ccc(-c3ccccc3)cc2)[C@@H](NC(=O)CC(C)C)c2cc(OCCCO)ccc2N1C(=O)Cc1ccc(OC)cc1 | -0.283 | 0.686 | 0.0381 | 0.54 | -0.195 | 0.0007 | 0.598 | -0.276 | 0.535 | 0.491 (inactive) | 0.0564 | -0.155 (inactive) | 0.606 (inactive) | 0.0035 (inactive) | -0.163 (inactive) | 0.438 | -0.0223 | -0.111 | 0.508 | -0.307 |
| N[C@@H](Cc1ccccc1)Cn1cc(C2(O)CCCCC2)nn1 | 0.124 | 0.062 | 0.0655 | 0.556 | 0.0725 | -0.445 | 0.375 | 0.333 | 0.128 | -0.377 (inactive) | -0.0937 | 0.08 (inactive) | 0.683 (inactive) | -0.244 (inactive) | 0.766 (inactive) | 0.984 | -0.0494 | 0.0636 | -0.0257 | -0.219 |
| CC(C)C[C@@H]1NC(=O)C([C@@H](C)OCc2ccccc2)NC(=O)[C@@]23C(=O)N[C@@H](Cc4ccccc4)C2[C@H](C)[C@@]2(C)O[C@H]2C3/C=C/CC/C=C/CNC1=O (stereo not given in full) | 0.48 | 0.809 | 0.87 | -0.209 | 0.761 | 1.11 | 0.728 | 0.659 | 0.503 | 0.533 (inactive) | 0.237 | -4.9 (inactive) | -0.469 (inactive) | 1.76 (inactive) | -1.52 (inactive) | 0.264 | -0.206 | -0.608 | 0.32 | 1.07 |
| COc1ccc(C#Cc2ccc3c(c2)[C@]2(C(=O)N3)[C@H](c3ccc(OCCO)cc3)N3[C@H](c4ccccc4)[C@H](c4ccccc4)OC(=O)[C@H]3[C@@H]2C(=O)O)cc1 | 0.406 | 1.22 | 0.583 | 0.771 | 1.15 | 0.485 | -2.54 | 1.63 | 0.416 | -4.63 (inactive) | 0.57 | -5.01 (inactive) | -2.48 (inactive) | -0.0515 (inactive) | 3.52 (inactive) | -0.105 | 0.927 | 0.546 | 1.2 | 1.89 |
| CO[C@H]1O[C@H](CO)[C@@H](OC(=O)Nc2ccc(C(F)(F)F)cc2)[C@H](OC(=O)Nc2ccccc2-c2ccccc2)[C@H]1OC(=O)Nc1ccccc1-c1ccccc1 | 1.7 | 1.26 | 0.735 | 1.04 | 1.27 | 0.686 | -0.132 | 0.617 | 0.662 | -0.68 (inactive) | 0.856 | -6.09 (inactive) | 0.435 (inactive) | 0.447 (inactive) | -0.747 (inactive) | 0.967 | 0.0504 | 0.276 | 0.263 | 1.61 |
| CC(C)(C)N1CC=CC23O[C@@H]4/C=C\CCCOC(=O)C4[C@H]2C(=O)N(CCCCCCO)[C@@H]3C1=O (stereo not given in full) | 3.08 | -0.444 | -0.639 | -1.01 | -0.93 | -0.502 | 1.2 | -1.11 | 0.0119 | -0.854 (inactive) | -0.731 | -0.0711 (inactive) | -1.95 (inactive) | -0.224 (inactive) | -0.739 (inactive) | -1 | -0.0719 | 0.467 | 0.488 | -0.22 |
| C=CCNC(=O)[C@@H]1[C@H]2C(=O)O[C@H](c3ccccc3)[C@H](c3ccccc3)N2[C@H](c2ccccc2OCCO)[C@@]12C(=O)N(C(=O)OCCOC)c1ccc(C#CCCO)cc12 | 1.91 | 1.21 | 0.988 | 0.414 | 0.881 | 1.29 | -0.549 | 0.711 | 0.971 | -0.0405 (inactive) | 0.304 | -3.34 (inactive) | -0.976 (inactive) | -0.0768 (inactive) | -0.466 (inactive) | 0.284 | 0.0649 | 0.338 | 1.35 | 1.06 |

Source: PubChem BioAssay
